Only some compounds are listed: those with a hit (about 4% of all), similar ones and a draw of the others.
CF NFkB inh: blocks PAF-induced NF-kB reporter in cystic fibrosis cells. KKLEB NF-kB-GFP reporter, GFP fluorescence overnight. actives 0.86% (n = 360,000). inhibition, % at 5 µM;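 active = at least 50% inhibition at 5 µM, scaled per plate between neutral and stimulator controls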;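 note: PAF is a Pseudomonas aeruginosa culture filtrate used as stimulus; plate controls were PAF-stimulated DMSO wells for no effect and unstimulated DMSO wells for full effect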
HIF-2a block: HIF-2a inhibition. actives 0.72% (n = 360,000). inhibition, % at 18.8 µM. 786-0 RCC cells HIF-2a reporter, luciferase luminescence, overnight;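 active = inhibition of the luminescence signal of 40% or more relative to plate controls, in a single-dose primary screen at 18.75 µM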
TROY NFkB inh: blocks TROY-dependent signaling in reporter cells; Q293 LMP1-TROYcd NF-kB luciferase reporter, 4 h; inhibition, % at 10 µM; actives 0.98% (n = 360,000);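 active = compounds whose plate-normalised and pattern-corrected inhibition of the luciferase reporter signal at the single screening dose is 50% or more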
TWEAK-Fn14 inh: blocks TWEAK-Fn14 interaction in a reporter cell assay | TWEAK-stimulated Fn14 reporter cells, luciferase luminescence, 8 h | inhibition, % at 10 µM | actives 2% (n = 360,000); in the data active = inhibition above about 50%
KKLEB tox: counter-screen for CF NF-kB inhibitors: cytotoxicity; actives 0.36% (n = 360,000); activity change (cytotoxicity), % at 5 µM; KKLEB CF airway cells viability, ATPlite luminescence, overnight; hits give low values; cells stimulated with P. aeruginosa culture filtrate;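 active = corrected activity change at or below -50% at 5 µM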
Peg3 promoter: reduces Peg3 promoter-driven luciferase expression in HeLa. HeLa PEG-Prom luciferase reporter, luminescence, overnight. inhibition, % at 20 µM. actives 1.7% (n = 360,000);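 active = inhibition of at least 50% at 20 µM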
An asterisk follows results filed as active; . = not tested or not shown.

SMILES	CF NFkB inh	HIF-2a block	TROY NFkB inh	TWEAK-Fn14 inh	KKLEB tox	Peg3 promoter
Cc1ccc2c(c1)C1(OCCCO1)C(=O)N2CC(=O)NN	9.2	20.2	-9.8	94.2*	-9.2	1.6
COCCNC(=O)c1cc(-c2ccncc2)nc2ccc(S(=O)(=O)N3CCOCC3)cc12	6.4	10.3	64.5*	8.4	-7.7	11.6
CCN(CC)S(=O)(=O)c1cc(NC(=O)CCn2[nH]c(=O)ccc2=O)ccc1C	3.8	7.3	6.7	2.7	-5.5	9.8
O=C(OCn1ncc(Br)c(Br)c1=O)c1ccccc1Cl	91.4*	92.2*	80.2*	97.2*	-96.2*	106.1*
CCCOc1ccc(-c2cc3onc(-c4ccccc4)c3c(=O)n2C)cc1	-4.4	-98.5	81.4*	89.0*	-41.0	-96.7
CCc1ccc(-n2c(SCC(=O)c3ccc4c(c3)NC(=O)CO4)nc3ccccc3c2=O)cc1	-7.8	9.5	10.2	-113.2	-3.9	10.7
CCn1cc(CN2CCCC(C(=O)Nc3cccc(-n4cccn4)c3)C2)cn1 (configuration not stated)	21.2	11.1	4.3	-12.0	-20.4	-5.0
CCN(CC)S(=O)(=O)c1cc(NC(=O)C2CCN(c3ncnc4sc(C)c(C)c34)CC2)ccc1Cl	25.8	21.1	64.3*	96.8*	-18.4	67.2*
Nc1cccnc1S(=O)(=O)c1ccccc1	0.0	20.2	0.2	-5.1	4.5	-0.8
COc1ccccc1NC(=O)Nc1nc(C(N)Cc2ccc(C(F)(F)F)cc2)cs1 (configuration not stated)	13.8	3.7	17.6	21.8	-2.0	96.2*
CC(Oc1ccc2ccc(=O)oc2c1)C(=O)NCCN1CCOCC1 (configuration not stated)	21.4	10.8	-38.6	-3.2	2.6	-10.1
CCCCNc1c(-c2cccc(-c3cc(C(C)=O)cs3)c2)nc2ccc(C)cn12	83.3*	-174.3	25.2	40.2	-93.2*	62.0*
CCCN(C(=O)COC(=O)CSc1ccc([N+](=O)[O-])cc1)C1CCS(=O)(=O)C1 (configuration not stated)	14.4	-2.8	-12.4	8.5	17.1	-4.8
OC(c1ccc2ccccc2c1)c1ncc(-c2cccc3ccccc23)[nH]1 (configuration not stated)	2.2	8.7	17.1	-10.2	-9.2	25.9
CC(C)C(=O)Nc1cccc(COc2ccc(CN(Cc3ccccc3)C(=O)OC(C)(C)C)cc2)c1	21.3	0.7	21.7	70.2*	-12.4	-8.8
Cc1sc2ncnc(N3CCC(C(=O)Nc4ccc(S(N)(=O)=O)cc4)CC3)c2c1C	47.6	19.0	36.1	49.9	-24.2	23.0
CC1=C(C)C(=O)C(CCCCC#CCCCC#CCO)=C(C)C1=O	44.0	10.0	10.1	23.6	1.9	6.2
CC1(c2nnnn2Cc2ccccc2)CCC(=O)N1CCCn1ccnc1 (configuration not stated)	.	7.5	-5.7	19.6	.	.
O=C(Nc1nc2c(s1)CCCC2)c1cccs1	-2.0	-158.2	2.3	57.2*	-6.6	-168.2
O=C1NC[C@@H](Cc2ccc(O)cc2)N(CCc2cc(C(F)(F)F)cc(C(F)(F)F)c2)C1=O	.	-11.8	-2.2	-0.5	.	.
O=C(O)c1cnn(-c2nc(-c3cccc([N+](=O)[O-])c3)cs2)c1C(F)(F)F	-7.3	10.5	13.8	-2.2	-0.3	-8.1
CSc1nc(Nc2ccc(Cl)cc2)c(C#N)c(=O)[nH]1	1.8	24.2	10.1	-19.1	0.6	52.8*
O=C1CCC(=O)N1c1ccc(-c2nc3ccccc3s2)cc1	-12.0	-66.5	82.7*	90.4*	-14.2	-86.0
COc1ccc(-c2cc(C#N)nc(Cl)n2)cc1	0.6	13.8	79.9*	30.3	-9.5	38.9
Cc1ccc(NC(=O)c2ccccc2NS(=O)(=O)c2ccc(Cl)s2)cc1	59.9*	-74.4	45.4	57.9*	-48.0	38.7
SMILES	CF NFkB inh	HIF-2a block	TROY NFkB inh	TWEAK-Fn14 inh	KKLEB tox	Peg3 promoter
O=C(CN1CCN(c2ccccc2F)CC1)NC(=O)NCc1ccccc1	4.0	12.8	-7.2	-6.6	-4.3	7.0
c1ccc(CNc2ccc(N3CCOCC3)cc2)cc1	4.2	-165.6	65.0*	31.8	-12.8	-136.4
Cc1ccc(S(=O)(=O)c2ccc([N+](=O)[O-])o2)cc1	77.8*	89.1*	58.6*	102.2*	-88.8*	104.9*
Cc1c(C#N)c(O)n(C)c(=O)c1N=Nc1ccc(S(N)(=O)=O)cc1	-64.6	-75.5	-30.9	-35.9	0.8	-73.2
COc1cccc(-c2nc(-c3ccccn3)no2)c1OC	-20.7	-178.3	-37.6	-2.4	4.9	-277.4
CC1CCN(c2ccc(-c3ccc(NC(=O)C(F)(F)F)cc3)nn2)CC1	6.2	-8.9	41.5	62.2*	-39.4	6.3
Cc1cc(/C=C2\Sc3ccccc3N2C)cc(C)[n+]1CC1CCCO1 (configuration not stated)	-4.2	-1.8	4.8	17.2	-28.9	70.4*
CCn1c(=O)c2[nH]c(Cl)nc2n(CC)c1=O	16.9	3.5	-21.2	-59.1	5.9	5.4
Cc1ccc2c(c1)C1CN(C)CCC1N2C(=O)c1cccc(S(=O)(=O)N(C)C)c1 (configuration not stated)	1.3	7.6	66.9*	2.2	18.0	-4.3
COc1ccc(N(C(=O)c2cccnc2)S(=O)(=O)c2cc(OC)ccc2OC)cc1	28.4	16.3	3.2	14.9	-21.9	22.3
CC(C)(C)[C@H]1C=C(C(=O)N2CCN(Cc3ccc4c(c3)OCO4)CC2)O[C@@H](OCc2ccc(CO)cc2)C1	-21.6	8.6	6.9	-17.4	4.3	11.3
O=C(Nc1ccc(N2CCCCC2)cc1)c1ccccn1	-5.0	93.0*	87.4*	100.3*	-76.9*	90.7*
CN(c1ccccc1)S(=O)(=O)c1cccc(C(=O)NCCc2ccc(O)c(O)c2)c1	21.4	-87.7	56.1*	39.2	-4.3	-10.8
CC(C)Cc1ccc(C(C)/C=C2/CCC(CN3CCCCC3)C2=O)cc1 (configuration not stated)	-34.1	-5.6	3.6	6.8	-12.5	91.1*
